TIM10 inh: growth inhibitors of TIM10 yeast strain; 330,000 tested, 1.4% active; AID 463195; S. cerevisiae TIM10 strain growth, BacTiter-Glo luminescence, 24 h; inhibition, % at 10 µM;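 active means inhibition of 40% or more at the single tested concentration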;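 further: wild-type TIM10 isogenic control strain grown at permissive 25 °C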
NLRP3 yeast inh: NALP3 inhibition in yeast; Yeast reconstituted NLRP3/ASC/caspase-1, beta-gal luminescence, 24 h; inhibition, % at 10 µM; 330,000 tested, 0.39% active;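 active means inhibition of 50% or more; inactive means inhibition below 50%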;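 further: plate controls were induced DMSO wells for no effect and uninduced yeast grown without galactose for full effect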
tim10-1 inh: growth inhibitors of tim10-1 mutant yeast | 330,000 tested, 2.2% active | S. cerevisiae tim10-1 ts strain growth, BacTiter-Glo, 24 h | AID 463190 | inhibition, % at 20 µM;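 active means inhibition of at least 40%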;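 further: mutant grown at 25 °C; 0% = DMSO wells with yeast and 100% = wells holding no yeast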
PfHsp90 yeast 2: reduces growth (ATP signal) of yeast expressing P. falciparum Hsp90; S. cerevisiae expressing PfHsp90, BacTiter-Glo ATP, 48 h; yeast lacking PDR1 and PDR3 efflux regulators; AID 504621; inhibition, % at 9.4 µM; 310,000 tested, 0.32% active;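 active means every replicate shows inhibition above about 80%, whatever the replicate mean, limit read from the data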;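 further: 0% = DMSO neutral controls and 100% = 20 µM radicicol positive controls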
SKKanGAS inh: SKKanGAS growth inhibition. 300,000 tested, 1.3% active. S. pyogenes SKKanGAS, kanamycin growth, BacTiter-Glo, 6 h. AID 1662. inhibition, % at 7.5 µM;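 active means mean replicate score, as percent of positive control median, at least 50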;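 further: strain carries kanamycin resistance gene driven by streptokinase promoter and grows in 40 µg/ml kanamycin; loss of luminescence reflects streptokinase promoter inhibition or plain growth inhibition; 0% = median of DMSO wells and 100% = positive control at its reference dose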
tim23-1 inh: tim23-1 yeast growth inhibition; inhibition, % at 20 µM; 330,000 tested, 1.3% active; S. cerevisiae tim23-1 growth, BacTiter-Glo luminescence, 24 h;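 active means growth inhibition of the mutant yeast at or above 50%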;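 further: temperature-sensitive mutant grown at 25 °C; plate controls were DMSO-treated mutant yeast for no effect and medium wells lacking yeast for full effect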
tim10-1 conf: tim10-1 yeast growth inhibition, confirmed. shares compounds with tim10-1 inh. S. cerevisiae tim10-1 ts strain growth, BacTiter-Glo, 24 h. inhibition, % at 20 µM. 7,400 tested, 56% active. AID 463213;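 active means inhibition of yeast growth at or above a set limit in either of two repeat tests at 20 µM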;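 further: tim10-1 mutant grown at permissive 25 °C to find synthetic lethal compounds; 0% = DMSO yeast wells and 100% = medium wells without yeast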
tim10 confirm: TIM10 yeast growth inhibition, confirmed; inhibition, % at 10 µM; S. cerevisiae tim10 strain growth, BacTiter-Glo luminescence, 24 h; AID 463215; 4,600 tested, 63% active; shares compounds with TIM10 inh;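 active means inhibition of yeast growth at or above a set limit in either of two replicates at 10 µM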;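 further: this counterscreen used the strain with wild-type TIM10; 0% = yeast with DMSO and 100% = medium wells lacking yeast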
* hit, by the source's call; . = not tested or not shown. The list is not random: actives were taken first. Their share in the collection is about 4.6%.

SMILES	TIM10 inh	NLRP3 yeast inh	tim10-1 inh	PfHsp90 yeast 2	SKKanGAS inh	tim23-1 inh	tim10-1 conf	tim10 confirm
O=C(Nc1ccc(OCC(F)(F)C(F)F)c(C(F)(F)F)c1)c1ccccc1	28	14	26	-11	9	12	.	.
COc1ccc(CC(=O)NNC2=Nc3cccc4cccc2c34)cc1OC	8	-2	-12	52	4	-5	.	.
C=CCOc1ccccc1/C=c1\sc2nc(-c3oc4ccccc4c3C)nn2c1=O	1	1	23	.	4	25	.	.
CCc1ccc(-c2cc(C)no2)cc1S(=O)(=O)N1CCOc2ccccc21	-13	12	29	-25	17	30	.	.
O=C(Nc1ccccc1N1CCOCC1)c1ccc([N+](=O)[O-])s1	61*	8	66*	103*	.	14	72*	84*
O=C(COC(=O)c1cccc(O)c1)Nc1ccc(N2CCOCC2)cc1	2	19	-15	-3	.	-12	.	.
C/C(=N\NC(=S)NCc1ccccc1)c1ccc(C(C)(C)C)cc1	28	21	42*	4	18	38	24	.
COc1ccc(B(O)O)c(CN2CCN(C(=O)OC(C)(C)C)CC2)c1	.	.	.	-20	.	.	.	.
Cc1cc(C)n(CCNc2nc3nonc3nc2N2CCCCC2)n1	-5	11	1	-3	-7	7	.	.
NS(=O)(=O)c1ccc(CCNC(=O)c2ccccc2-c2ccccc2)cc1	-19	12	1	-12	-3	14	.	.
Cc1ccc(-c2nnc(Sc3nc4ccccc4o3)c3ccccc23)cc1	48*	29	46*	10	6	49	30*	38*
COC(=O)c1ccc2nc(NC(=O)C(C)(C)C)sc2c1	35	21	42*	38	0	46	35*	.
COc1ccccc1N1CCN(C(=O)c2ccc3[nH]c4c(c3c2)CC(C)CC4)CC1 (stereo not drawn)	49*	16	53*	-31	37	24	38*	36*
CCOC(=O)c1sc(Nc2ccc(C)cc2C)nc1C	63*	19	48*	5	14	4	28	40*
c1ccc2c(c1)OCC(c1nnc3sc(-c4ccc5c(c4)OCO5)nn13)O2 (stereo not drawn)	48*	-30	42*	-53	-9	27	28	13
O=C1CCCCC1Sc1nnc(Cc2cccs2)n1CCc1ccccc1 (stereo not drawn)	17	11	45*	-4	.	14	24	.
CCc1ccc(NC(=O)c2sc3nc4n(c(=O)c3c2C)CCC4)cc1	-11	21	44*	15	-13	34	12	.
C/C(=N\NC(=S)NCc1ccccc1)c1ccc(C#N)cc1	15	3	5	17	2	3	.	.
CC(C)(C)OC(=O)NCCCC[C@H](NC(=O)c1[nH]cnc1C(=O)Nc1ccccc1)C(=O)OC(C)(C)C	5	10	21	.	34	27	.	.
c1ccc(COc2ncnc3c2ncn3CCCNCCN2CCOCC2)cc1	.	.	.	-7	.	.	.	.
S=C(Nc1cccc(Br)c1)c1ccccc1	43*	38	38	-7	-23	45	.	44*
Cc1nc2ccccn2c1C(=O)/C=C/c1cccc([N+](=O)[O-])c1	52*	22	50*	-55	7	38	44*	54*
COc1cc(/C=C(\C#N)C(=O)NC2CCCCC2C)ccc1OS(=O)(=O)c1ccc(C)cc1 (stereo not drawn)	34	19	36	-20	3	36	.	.
C/C(=N\NC(=S)NCc1ccccc1)c1ccccc1	44*	-10	47*	-16	-4	31	44*	40*
C=CCN(CC=C)S(=O)(=O)c1ccc(NC(=O)COc2ccccc2OC)cc1	42*	11	45*	3	.	39	32*	-11
SMILES	TIM10 inh	NLRP3 yeast inh	tim10-1 inh	PfHsp90 yeast 2	SKKanGAS inh	tim23-1 inh	tim10-1 conf	tim10 confirm
COc1ccc(NC(=O)COc2cccc3c2CCN(C)C3=O)c(OC)c1	-9	-4	5	-6	0	-7	.	.
COCCn1c(SCC(=O)Nc2sccc2C(N)=O)nnc1-c1ccncc1	-14	3	-2	2	.	6	.	.
CCOc1ccc(S(=O)(=O)Nc2cc(SCC(=O)O)c(O)c3ccccc23)cc1	.	.	.	7	14	.	.	.
COCCN(C(=O)c1snc(C(N)=O)c1N)C(C(=O)NC1CCCCC1)c1ccc(OC)c(OC)c1 (stereo not drawn)	-5	24	1	-18	3	4	.	.
CC(C)Oc1ccc(C(CC(=O)NCc2ccco2)c2ccccc2)cc1 (stereo not drawn)	19	1	40*	-11	1	20	11	.
CCCCCCO	6	11	5	-11	.	4	.	.
CCCC(C)NC(=O)c1ccc(OCc2ccc(Cl)cc2)c(OC)c1 (stereo not drawn)	.	.	.	-12	22	.	.	.
Cc1ccc(-c2n[nH]c(=S)nc2-c2ccc(C)cc2)cc1	.	.	.	-12	1	.	.	.
CCc1ccc2c(c1)C1(NN=C(c3cccc4ccccc34)S1)C(=O)N2 (stereo not drawn)	55*	28	54*	-97	79*	50	47*	59*
CCOc1cccc2sc(N(CCCN(C)C)C(=O)c3ccc(S(=O)(=O)N4CCc5ccccc5C4)cc3)nc12	42*	26	45*	-1	6	15	23	32*
O=C(c1ccco1)N1CCN(C(=O)c2cc3sccc3n2Cc2ccccc2)CC1	43*	-1	42*	2	-4	47	43*	34*
N#C/C(C(=O)Nc1ccc(Cl)cc1)=C(/S)Nc1ccccc1	45*	20	69*	73	26	17	60*	56*
CN(C(=O)CSc1nc2ccccc2c(=O)n1C)C1CCS(=O)(=O)C1 (stereo not drawn)	0	3	-6	-2	.	-7	.	.
COc1ccccc1N1CCN(C(=O)Nc2ccc(F)c(Cl)c2)CC1	29	17	36	18	11	30	.	.
C=C1CCC[C@]2(C)C[C@H]3OC(=O)C(CNC(C)(CO)CO)[C@H]3CC12 (stereo partly drawn)	43*	-68	51*	-24	-2	44	52*	50*
O/N=C/c1cc(Cl)ccc1OCc1cccc2ccccc12	44*	18	63*	.	80*	48	24	50*
CCC1CCCCN1C(=O)COC(=O)c1cc(C)nc2ccccc12 (stereo not drawn)	10	10	-10	-18	.	34	.	.
Cc1ccc(-n2nc(C)c(=O)c(-c3ccccc3)c2NC(=O)c2cccs2)cc1	5	11	1	14	-4	-16	.	.
